Compounds with a hit are over-represented: about 2.8% of the library has one in this group of screens.
Pol beta inh: qHTS Assay for Inhibitors of DNA Polymerase Beta; P06746; Pol beta primer extension/strand displacement, fluorescence kinetic; Potency, µM (titrated, usually from 114 µM), hits mostly inhibitors; 340,000 compounds, 1.3% hits; AID 485314, 2010
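Pol beta (10 nM) was preincubated with compound for 15 min at room temperature. The reaction was then started with 50 nM substrate and read immediately and after a further 10 min at room temperature.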
POLH inh: qHTS for Inhibitors of Polymerase Eta; DNA polymerase eta (Homo sapiens), Q9Y253; AID 588591, 2011; recombinant Pol eta, fluorescent DNA replication assay; 390,000 compounds, 1.2% hits; Potency, µM (top dose mostly 114 µM), most hits filed as inhibitors
Target sequence (Q9Y253 whole entry, looked up): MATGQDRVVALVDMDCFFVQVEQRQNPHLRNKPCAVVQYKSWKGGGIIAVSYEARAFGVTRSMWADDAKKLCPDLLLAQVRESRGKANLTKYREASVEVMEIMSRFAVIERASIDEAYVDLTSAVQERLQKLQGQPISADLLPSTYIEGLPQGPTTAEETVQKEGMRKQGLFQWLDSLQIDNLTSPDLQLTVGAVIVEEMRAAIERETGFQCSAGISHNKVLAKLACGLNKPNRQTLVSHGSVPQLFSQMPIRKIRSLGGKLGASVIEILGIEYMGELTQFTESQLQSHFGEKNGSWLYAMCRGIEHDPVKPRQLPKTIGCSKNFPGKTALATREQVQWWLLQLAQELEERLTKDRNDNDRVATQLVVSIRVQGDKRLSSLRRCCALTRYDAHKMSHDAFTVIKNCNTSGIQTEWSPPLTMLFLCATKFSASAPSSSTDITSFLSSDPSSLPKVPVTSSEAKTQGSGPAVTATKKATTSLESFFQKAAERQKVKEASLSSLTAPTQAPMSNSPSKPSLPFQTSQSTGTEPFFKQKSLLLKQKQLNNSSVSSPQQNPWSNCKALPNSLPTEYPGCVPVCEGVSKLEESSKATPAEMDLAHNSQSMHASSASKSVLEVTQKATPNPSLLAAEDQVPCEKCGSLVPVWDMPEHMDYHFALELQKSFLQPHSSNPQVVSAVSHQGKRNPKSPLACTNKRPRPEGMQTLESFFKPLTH
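Pol eta (10 nM) was preincubated with compounds for 15 min at room temperature, after which fluorescent replication substrate (50 nM final) was added to start the reaction. Fluorescence was read kinetically at 0 and 10 min.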
POLI inh: qHTS for Inhibitors of Polymerase Iota. DNA polymerase iota (Homo sapiens), Q9UNA4. Pol iota fluorescent replication assay, 10 min. Potency, µM (titrated, usually from 115 µM), actives largely listed as inhibitors. 390,000 compounds, 1% hits. AID 588590, 2011
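Pol iota at 10 nM preincubated 15 min with compounds at room temperature; reaction started with fluorescent substrate, 50 nM final. Fluorescence read kinetically at 0 and 10 min; buffer-only wells as negative control.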
Pol kappa inh: qHTS for Inhibitors of Polymerase Kappa | purified Pol kappa, fluorescent DNA synthesis assay, 10 min | 400,000 compounds, 0.53% hits | Potency, µM (doses to about 107 µM), usual class: inhibitors | DNA polymerase kappa (Homo sapiens), Q9UBT6
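Readout: fluorescence, taken kinetically at 0 and 10 min. Conditions: 10 nM Pol kappa, 15 min RT compound preincubation, 50 nM substrate final. Controls: enzyme-free buffer wells.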
PI5P4K alpha inh: qHTS for Inhibitors of phosphatidylinositol 5-phosphate 4-kinase (PI5P4K) | PI5P4Kalpha enzyme, ADP-Glo luminescence, 60 min; active compounds read low | 330,000 compounds, 1.2% hits | max response, %; active = max response of -50% or lower; inconclusive = between -30% and -50%; inactive = -30% or higher; note: value at the top dose of about 77 µM
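Enzyme plus substrate dispensed, test compounds pinned in, then ATP (5 microM final) added. After 60 min at RT, ADP-Glo reagent 1 for 45 min and reagent 2 for 30 min preceded luminescence imaging.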
FEN1 inh: qHTS Assay for the Inhibitors of Human Flap endonuclease 1 (FEN1) | Recombinant FEN1 flap cleavage, fluorescence, 15 min | AID 588795, 2011 | 390,000 compounds, 0.35% hits | Potency, µM (highest dose often 114 µM), usual class: inhibitors; note: nearly all actives have a fitted effect of over 65% in size
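Concentration–response screening of FEN1 (10 nM): 15 min compound preincubation at room temperature, reaction started with 50 nM substrate and read at 0 and 15 min. Corrected, normalized data were fitted by a four-parameter Hill equation.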
A number is an active result; i = inactive; ? = inconclusive; nt = no result given. Unless noted, calls come from the whole dose curve; as a rule, active = well fitted curve in the direction sought with a large enough effect; inconclusive = small, poorly fitted or top-dose-only effect, or another doubt; inactive = no such curve, though single readings can be large; an effect the other way counts as inactive or inconclusive.

SMILES	Pol beta inh	POLH inh	POLI inh	Pol kappa inh	PI5P4K alpha inh	FEN1 inh
CCCCOC(=O)c1ccc(NC(=O)c2cnc3ccc(C)cn3c2=O)cc1	i	i	i	i	nt	i
O=C1C=C(c2ccc(F)nc2)C[C@@H](c2ccc3c(c2)OCO3)C1	nt	i	i	i	i	i
CC(=O)c1cccc(NC(=O)COC(=O)CCC(=O)c2cccs2)c1	nt	?	i	i	i	i
Cc1c(C#N)c(O)[nH]c(=O)c1N=Nc1ccc(Br)cc1C(=O)O	i	?	i	i	-59	?
CN1CCN(c2ccc(-c3cc(NC=O)c4ncc(-c5ccc(F)c(Cl)c5)n4c3)cc2)CC1	nt	nt	nt	nt	i	nt
O=C(NCc1ccco1)c1ccccc1O	i	i	i	i	i	i
NC(=S)N/N=C/c1coc2ccc(O)cc2c1=O	i	i	i	i	-72	i
CC1=C(C(=O)OC(C)C)C(c2ccc(Cl)cc2)n2c(sc(=Cc3ccc(OCC(=O)O)cc3)c2=O)=N1 (centres undefined)	nt	nt	nt	nt	i	nt
Cc1[nH]c2ccc(C(=O)O)cc2c1C	i	i	?	i	nt	i
CSC1=NS(=O)(=O)c2c(C)nn(C)c2S1	i	i	i	i	-76	?
COc1cccc(NC(=O)c2ccc3nc(C)sc3c2)c1	i	i	i	i	i	i
CC(C)CNC(=O)CCc1nc(-c2ccccc2)no1	i	i	i	i	i	i
CCOc1cc(C(c2c(C)[nH]n(-c3ccccc3)c2=O)c2c(C)[nH]n(-c3ccccc3)c2=O)ccc1O	i	i	1.6µM	i	nt	?
CC(=O)N1CCn2c3c(c(=O)c4cc(C)ccc42)CCC31 (centres undefined)	i	i	22µM	i	i	i
O=c1c2c(nc3cc(-c4ccc(F)cc4)[nH]n13)CCCC2	18µM	?	?	i	i	i
O=C(CN1CCN(c2ccccc2F)CC1)NC(=O)NCc1ccco1	32µM	i	?	?	i	i
Nc1ccc(Oc2ncccn2)cc1	i	40µM	?	i	i	i
Cc1ccc(CNC(=O)CSc2ccsc2[N+](=O)[O-])cc1	i	i	i	i	i	i
CCn1cc(C(=O)O)c(=O)c2cc(F)c(N3CCN(C(=S)NC(=O)c4cccc(F)c4)CC3)cc21	i	i	i	i	i	i
O=C(NCc1ccco1)C(c1ccc(F)cc1)N(CC1CCCO1)C(=O)Cn1nnc2ccccc21 (centres undefined)	0.32µM	i	i	i	i	i
CCN=C1S/C(=C\c2ccc(O)c(OCC)c2)C(=O)N1CC	i	i	i	i	i	i
Cc1[nH][nH]c(=O)c1C(c1c(C)[nH][nH]c1=O)c1cn(Cc2ccc(F)cc2)c2ccccc12	i	i	2.2µM	i	i	?
COc1ccc(C(c2c(C)[nH]n(-c3ccccc3)c2=O)c2c(C)[nH]n(-c3ccccc3)c2=O)cc1OC	i	i	1.3µM	i	i	?
O=C(NCc1ccco1)c1cc2ccccc2c(=O)o1	45µM	?	?	?	?	i
CC1=NN2C(=N)/C(=C\c3cc(C)n(-c4ccccc4)c3C)C(=O)N=C2S1	i	i	i	i	i	i
O=c1ccc(NS(=O)(=O)c2ccccc2Cl)cn1Cc1ccc(Cl)c(Cl)c1	i	i	i	i	i	70.8µM
CCCCn1c(=O)[nH]c(=O)c2c1nc(Cn1ncc(Cl)c(Cl)c1=O)n2CCC	50µM	56µM	25µM	i	-52	i
O=c1oc2ccc(Br)cc2cc1-c1nc2c(s1)CCc1ccccc1-2	nt	nt	i	i	nt	i
CCOC(=O)C1=C(O)/C(=C/c2ccc(CNC(=O)C(=O)Nc3ccc(C)cc3)o2)N=C1C	?	?	i	i	?	i
O=c1oc(CCO)cc2ccc(Br)cc12	nt	i	i	i	i	i

Source: PubChem BioAssay
